According to PubChem BioAssay AID588330 (National Center for Advancing Translational Sciences (NCATS), 2011):
Records with an inconclusive call do not appear. Active and inactive are the calls of the source. Calls come from the whole dose curve; as a rule, active = well fitted inhibition curve with a large enough effect; inconclusive = small, poorly fitted or top-dose-only effect; inactive = flat fitted curve, though single readings scatter.

Each molecule was assayed on 6-phosphofructokinase (Trypanosoma brucei) (assay: Confirmatory Assay to Find Inhibitors of T. brucei phosphofructokinase: High ATP). Conditions: T. brucei PFK, Kinase-Glo luminescence; series mostly up to 57.5 µM; activity, negative = inhibition: at the top concentration.
Source text: Various species of the protozoan family Trypanosomatidae are responsible for a range of serious human diseases in tropical and subtropical areas of the world. […] Many of the disorders caused by trypanosomatids are fatal if left untreated, but most currently used drugs are inefficient and toxic. […] Oxidative metabolism involving the mitochondrial tricarboxylic acid cycle and oxidative phosphorylation are repressed in these parasites, and recent RNA interference (RNAi) experiments have shown that even partial depletion of certain individual glycolytic enzymes can lead to the death of cultured parasites. One such glycolytic enzyme, phosphofructokinase (PFK), catalyzes the formation of fructose-1,6-bisphosphate (F1,6BP) and ADP from fructose-6-phosphate (F6P) and ATP, and in many metabolic circumstances makes an important contribution to the control of flux through the glycolytic pathway. As a specific glycolytic target, PFK is particularly attractive as it catalyzes the first irreversible step in glycolysis, and structural and kinetic studies have shown very substantial and essential differences from corresponding host enzymes, allowing for the discovery of parasite-selective inhibitors. A luminescent secondary assay was also performed that used luciferase-based nucleotide detection ([…]) similar to the qHTS, but that alternatively used saturating concentrations (10x Km concentrations) of ATP or F6P to determine if inhibitor potencies were shifted due to particular substrate competition. […] NIH Molecular Libraries Probe Production Network [MLPCN] NIH Chemical Genomics Center [NCGC] Grant: 1 R03 MH092153-01 PI Name: Malcolm Walkinshaw, University of Edinburgh
Substrate buffer was dispensed into white, solid 1536-well plates at 3 uL/well in 0.1M triethanolamine (TEA) buffer, pH 8.0, containing final concentrations of 5 mM MgCl2 and 0.01% Tween20. Standard substrate buffer contained 0.5mM fructose-6-phosphate (F6P) and 0.1mM ATP, high ATP substrate buffer contained 0.5mM fructose-6-phosphate (F6P) and 1mM ATP, high F6P substrate buffer contained 5mM fructose-6-phosphate (F6P) and 0.1mM ATP, and high ATP/F6P buffer contained 5mM fructose-6-phosphate (F6P) and 1mM ATP. Then, 23nl of compounds or DMSO were delivered to each well using a pin tool. One uL of T. brucei PFK (0.1M TEA, 0.01% Tween20, 0.1% bovine serum albumin (BSA) and 1.25nM PFK, final concentrations) was then dispensed, and plates were incubated at room temperature for 45 min. The luminescent detection reagent, Kinase-Glo Plus (Promega), was then added at 2ul/well and incubated for ten minutes at room temperature. The plates were measured on a ViewLux plate reader for luminescent signal using a clear filter with a one second exposure. The %Activity was determined from the corrected luminescence values. 1x (1.25nM) and 0x PFK enzyme controls (untreated) were included to normalize %Activity of identified inhibitors; 0x enzyme values corresponded to 100%Activity (full inhibition), while 1x PFK enzyme values were used to normalize 0% Activity (no inhibition).

activity, negative = inhibition, inactive:
COc1ccc(CC(=O)Nc2ccc(S(=O)(=O)Nc3cc(C)on3)cc2)cc1OC 4.22%, CCOC(=O)c1cccc(NS(=O)(=O)c2ccc(NC(=O)Cc3ccc(Cl)c(Cl)c3)cc2)c1 -7.44%, COc1ccc(CC(=O)Nc2ccc(S(=O)(=O)Nc3cc(C)on3)cc2)cc1C -20.3%, Cc1cc(NC(=O)c2csc(NC(=O)Cc3ccc(Cl)c(Cl)c3)n2)no1 -29.8%, Cc1cc(NC(=O)c2ccc(NC(=O)Cc3ccc(Cl)c(Cl)c3)cc2)no1 -7.03%

Potency, active:
Cc1cc(NS(=O)(=O)Cc2ccc(NC(=O)Cc3ccc(Cl)c(Cl)c3)cc2)no1 4.11 µM, Cc1cc(N[S+](=O)([O-])c2ccc3cc(NC(=O)Cc4ccc(Cl)c(Cl)c4)ccc3c2)no1 6.51 µM, Cc1cc(NS(=O)(=O)c2cccc(NC(=O)Cc3ccc(Cl)c(Cl)c3)c2)no1 18.3 µM, Cc1cc(NS(=O)(=O)c2ccc(NC(=O)Cc3ccc(Cl)c(C(F)(F)F)c3)cc2)no1 0.919 µM, Cc1cc(NS(=O)(=O)c2ccc(NC(=O)Cc3ccc(Cl)c(Cl)c3)cc2)n(C)n1 1.83 µM, Cc1cc(NS(=O)(=O)c2ccc(NC(=O)CCc3ccc(Cl)c(Cl)c3)cc2)no1 16.3 µM, O=C(Cc1ccc(Cl)c(Cl)c1)Nc1ccc(S(=O)(=O)Nc2ccn[nH]2)cc1 0.73 µM, Cc1cc(NS(=O)(=O)c2ccc(NCCc3ccc(Cl)c(Cl)c3)cc2)no1 16.3 µM, Cc1cc(NS(=O)(=O)c2ccc(NC(=O)Cc3ccc4ccccc4c3)cc2)no1 5.8 µM, O=C(Cc1ccc(Cl)c(Cl)c1)Nc1ccc(S(=O)(=O)Nc2ccc(C(=O)O)cc2)cc1 0.919 µM, Cc1cc(NS(=O)(=O)c2ccc(NC(=O)Cc3cccc(Cl)c3)cc2)no1 6.51 µM, O=C(Cc1ccc(Cl)c(Cl)c1)Nc1ccc(S(=O)(=O)O)cc1 1.03 µM, Cc1cc(NS(=O)(=O)c2ccc(NC(=O)Cc3ccc(Cl)c(Cl)c3)cc2)on1 0.517 µM, O=C(Cc1ccc(Cl)c(Cl)c1)Nc1ccc(S(=O)(=O)Nc2ccccc2)cc1 13 µM, O=C(Cc1ccc(Cl)c(Cl)c1)Nc1ccc(S(=O)(=O)Nc2cccc(O)c2)cc1 2.91 µM, Cc1cc(N[S+](=O)([O-])c2ccc(NC(=O)Cc3ccc(Cl)nc3)cc2)no1 18.3 µM, O=C(Cc1ccc(Cl)c(Cl)c1)Nc1ccc(S(=O)(=O)Nc2ccon2)cc1 0.326 µM, Cc1cc(NS(=O)(=O)c2ccc(NC(=O)Cc3ccc(Cl)cc3Cl)cc2)no1 6.51 µM, Cc1cc(NS(=O)(=O)c2ccc(NC(=O)Cc3ccc(C)c(C)c3)cc2)no1 18.3 µM, Cc1cc(NS(=O)(=O)c2ccc(NC(=O)Cc3ccc(Cl)c(F)c3)cc2)no1 1.03 µM, Cc1cc(NS(=O)(=O)c2ccc(NC(=O)Cc3ccc(C)c(F)c3)cc2)no1 8.19 µM, Cc1cc(NS(=O)(=O)c2ccc(C(=O)NCc3ccc(Cl)c(Cl)c3)cc2)no1 4.61 µM, O=C(Cc1ccc(Cl)c(Cl)c1)Nc1ccc(S(=O)(=O)Nc2cncnc2)cc1 1.3 µM, O=C(Cc1ccc(Cl)c(Cl)c1)Nc1ccc(S(=O)(=O)Nc2cccc(C(=O)O)c2)cc1 1.03 µM, Cc1cc(N(C)S(=O)(=O)c2ccc(NC(=O)Cc3ccc(Cl)c(Cl)c3)cc2)no1 3.26 µM, CN(C)c1cccc(NS(=O)(=O)c2ccc(NC(=O)Cc3ccc(Cl)c(Cl)c3)cc2)c1 23.1 µM, Cc1cc(NS(=O)(=O)c2ccc(NC(=O)Cc3ccc(Cl)c(Cl)c3)cc2)no1 0.517 µM, Cc1cc(NS(=O)(=O)c2ccc(NC(=O)Cc3ccc(Cl)cc3)cc2)no1 2.91 µM, Cc1cc(NS(=O)(=O)c2ccc(N(C)C(=O)Cc3ccc(Cl)c(Cl)c3)cc2)no1 1.3 µM
